Laboratory results from PubChem BioAssay (EPA / NIEHS).
Results filed as inconclusive are left out. Activity calls are given as the source filed them. Rule for the calls: active = hit-call score of the fitted dose curve at least 0.9, where 1 is the maximum; inconclusive = response in the unintended direction; inactive = score below 0.9.

Target: human Thyroid Receptor alpha (THRa1), THRA (gene 7067) (UniProt P10827)
Test: ATG_THRa1_TRANS: Attagene TRANS-FACTORIAL HepG2 Assay for human Thyroid Receptor alpha (THRa1) (AID 2283014)
Method: ATG_TRANS is a cell-based, multiplexed-readout assay that uses HepG2, a human liver cell line, with measurements taken at 24 hours after chemical dosing in a 24-well plate.ATG_THRa1_TRANS is one of 30 assay component(s) measured or calculated from the ATG_TRANS assay. It is designed to make measurements of mRNA induction, a form of inducible reporter, as detected with fluorescence intensity signals by Reverse transcription polymerase chain reaction (RT-PCR) and Capillary electrophoresis technology.Data from the assay component ATG_THRa1_TRANS was analyzed into 1 assay endpoint. This assay endpoint, ATG_THRa1_TRANS, was analyzed in the positive analysis fitting direction relative to DMSO as the negative control and baseline of activity. Using a type of inducible reporter, measures of mRNA for gain-of-signal activity can be used to understand the reporter gene at the transcription factor-level as they relate to the gene THRA. Furthermore, this assay endpoint can be referred to as a primary readout, because this assay has produced multiple assay endpoints where this one serves a reporter gene function. To generalize the intended target to other relatable targets, this assay endpoint is annotated to the nuclear receptor intended target family, where the subfamily is non-steroidal.
Human liver HepG2 cells are transiently transfected with multiple reporter transcription units (MRTUs) in 6-well plates using FuGene 6 reagent (Roche; 3 ml FuGene/1 mg DNA). The MRTU constructs are regulated by a cis-regulating element (promoter). […] A major difference between the CIS and TRANS system is that in CIS activities of endogenous TFs are measured, whereas the TRANS assay evaluates changes in activities of exogenous, chimeric NR-Gal4 proteins. […] At the end of 24 hour incubation, total RNA was isolated using TriZol reagent (Invitrogen). The isolated RNA is then reverse-transcribed using oligo(dT) primer and Mo-MLV reverse transcriptase (Invitrogen) with DNAse I (Ambion) treatment for 30 min. The one-tenth of the produced cDNA was amplified by PCR using Taq DNA polymerase (Invitrogen) and two reporter sequence-specific primers. The PCR products were fluorescently labeled by primer extension with 6-arboxyfluorescein (6-FAM) 5'-labeled reporter sequence-specific primer (2 min at 95 C, 20 s at 68 C and 10 min at 72 C) and these products were digested with 5U of HpaI (New England Biolabs) for 2h at 37 C. The fragments were purified using Qiaquick PCR columns (Qiagen), analyzed on an ABI 3130xL genetic analyzer (Applied Biosystems) with peak positions identified by using a set of X-rhodamine (ROX)-labeled MapMarker1000 molecular weight standards (BioVentures). The raw capillary electrophoresis data was processed using Attagraph software (Attagene).

human Thyroid Receptor alpha (THRa1), THRA (gene 7067), sequence (P10827 whole entry, looked up): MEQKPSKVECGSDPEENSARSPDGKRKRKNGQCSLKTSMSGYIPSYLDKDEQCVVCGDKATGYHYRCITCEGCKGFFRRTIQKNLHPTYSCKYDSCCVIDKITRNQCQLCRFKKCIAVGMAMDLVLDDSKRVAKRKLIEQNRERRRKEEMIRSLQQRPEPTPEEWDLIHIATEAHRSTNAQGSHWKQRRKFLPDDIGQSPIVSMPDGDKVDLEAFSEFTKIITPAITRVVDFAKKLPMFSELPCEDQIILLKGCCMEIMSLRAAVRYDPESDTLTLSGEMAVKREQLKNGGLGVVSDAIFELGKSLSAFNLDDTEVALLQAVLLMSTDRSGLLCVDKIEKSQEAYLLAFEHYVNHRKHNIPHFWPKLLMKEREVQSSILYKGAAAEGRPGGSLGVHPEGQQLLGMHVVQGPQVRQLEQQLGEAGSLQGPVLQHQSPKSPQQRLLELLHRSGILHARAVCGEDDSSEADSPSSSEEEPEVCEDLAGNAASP

Row | Structure (SMILES) | outcome
1 | CNC(=O)Oc1cccc(N=CN(C)C)c1 | inactive
2 | CCC(C)(C)C(=O)OC1=C(c2ccc(Cl)cc2Cl)C(=O)OC12CCCCC2 | inactive
3 | CCOC1Oc2ccc(OS(C)(=O)=O)cc2C1(C)C (configuration not stated) | inactive
4 | CCS(=O)(=O)c1cccnc1S(=O)(=O)NC(=O)Nc1nc(OC)cc(OC)n1 | inactive
5 | CC(C)(C)C(O)C(Oc1ccc(Cl)cc1)n1cncn1 (configuration not stated) | inactive
6 | O=C(NC(=O)c1c(F)cccc1F)Nc1ccc(OC(F)(F)C(F)OC(F)(F)F)c(Cl)c1 (configuration not stated) | inactive
7 | O=S(=O)(O)C(F)(F)C(F)(F)C(F)(F)C(F)(F)C(F)(F)C(F)(F)C(F)(F)C(F)(F)F | inactive
8 | CC(C)(C)C(O)/C(=C\c1ccc(Cl)cc1Cl)n1cncn1 (configuration not stated) | inactive
9 | CCOCN(C(=O)CCl)c1c(C)cccc1CC | inactive
10 | N#Cc1c(Cl)c(Cl)c(Cl)c(C#N)c1Cl | inactive
11 | COC(=O)c1ccccc1S(=O)(=O)NC(=O)Nc1nc(C)nc(OC)n1 | inactive
12 | CCCN(CCOc1c(Cl)cc(Cl)cc1Cl)C(=O)n1ccnc1 | inactive
13 | CC[C@H](C)[C@H]1O[C@]2(C=C[C@@H]1C)C[C@@H]1C[C@@H](C/C=C(\C)[C@@H](O[C@H]3C[C@H](OC)[C@@H](O[C@H]4C[C@H](OC)[C@@H](O)[C@H](C)O4)[C@H](C)O3)[C@@H](C)/C=C/C=C3\CO[C@@H]4[C@H](O)C(C)=C[C@@H](C(=O)O1)[C@]34O)O2 (tested in a mixture with another compound) | inactive
14 | Cc1cc(C)nc(NC(=O)NS(=O)(=O)c2ccccc2C(=O)OC2COC2)n1 | inactive
15 | COC(=O)c1ccccc1CS(=O)(=O)NC(=O)Nc1nc(OC)cc(OC)n1 | inactive
16 | CCC(C)(NC(=O)c1cc(Cl)c(C)c(Cl)c1)C(=O)CCl (configuration not stated) | inactive

Row | Structure (SMILES) | outcome
17 | OCCOc1ccccc1 | inactive
18 | CC1(c2ccc(Oc3ccccc3)cc2)OC(=O)N(Nc2ccccc2)C1=O (configuration not stated) | inactive
19 | O=[N+]([O-])/N=C1\NCCN1Cc1ccc(Cl)nc1 | inactive
20 | COC(=O)c1ccccc1S(=O)(=O)NC(=O)N(C)c1nc(C)nc(OC)n1 | inactive
21 | C[C@H]1[C@H](c2ccc(Cl)cc2)SC(=O)N1C(=O)NC1CCCCC1 | inactive
22 | O=[N+]([O-])c1c(Cl)c(Cl)c(Cl)c(Cl)c1Cl | inactive
23 | CC1(C)C(C=C(Cl)Cl)C1C(=O)OC(C#N)c1ccc(F)c(Oc2ccccc2)c1 (configuration not stated) | inactive
24 | COc1nn(CSP(=S)(OC)OC)c(=O)s1 | inactive
25 | CN1CSC(=S)N(C)C1 | inactive
26 | Clc1ccccc1-c1nnc(-c2ccccc2Cl)nn1 | inactive
27 | C#CCN1C(=O)COc2cc(F)c(N3C(=O)C4=C(CCCC4)C3=O)cc21 | inactive
28 | Oc1cc(Cl)ccc1Oc1ccc(Cl)cc1Cl | inactive
29 | CC(C)OC(=O)Nc1cccc(Cl)c1 | inactive
30 | Cc1[nH]c(=O)n(C(C)(C)C)c(=O)c1Cl | inactive
31 | Oc1ccc(Cl)cc1Cc1ccccc1 | inactive
32 | ClC1C(Cl)C(Cl)C(Cl)C(Cl)C1Cl (configuration not stated) | inactive
